PubChem BioAssay AID1159580 (chemical genetic matrix, 2015)
Among all 5,500 compounds or so, about 2,000 (36%) were called active. About 18% were inconclusive and are not listed. No stated cut-off is given here; in the data, active means normalized growth mostly below about 0.91 (no sharp cut-off); inconclusive means no clear call, values can overlap the other calls; inactive means mostly above about 0.92. The list shows a part of the results.

Test: chemical genetic growth profiling, strain panel (AID 1159580);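 further: tested at 20 µM; growth read once vehicle control cultures reached saturation at 30 °C; 1 = growth at the plate median or of vehicle wells; lower values mean less growth of the strain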
Details: S. cerevisiae deletion strains, growth OD
[1] = locus YAL013W, strain DEP1, active compounds read low
[2] = locus YDL101C, strain DUN1, active compounds read low
[3] = locus YDR150W, strain NUM1, active compounds read low
[4] = locus YGR078C, strain PAC10, active compounds read low
[5] = locus YHR030C, strain SLT2, active compounds read low
[6] = locus YJR075W, strain HOC1, active compounds read low
[7] = locus YMR263W, strain SAP30, active compounds read low
[8] = locus YNL153C, strain GIM3, active compounds read low
[9] = locus YNL322C, strain KRE1, active compounds read low
[10] = locus YPL241C, strain CIN2, active compounds read low

Measured: normalized growth

O=C(Nc1ccc(Br)cc1Cl)C(Cl)(Cl)Cl
active: [5] 0.635 | [6] 0.888 | locus YLR039C, strain RIC1, active compounds read low 0.609 | locus YLR262C, strain YPT6, active compounds read low 0.635 | locus YMR307W, strain GAS1, active compounds read low 0.56 | locus YOL006C, strain TOP1, active compounds read low 0.681 | locus YPR135W, strain CTF4, active compounds read low 0.64
inactive: [1] 0.975 | locus YBR229C, strain ROT2, active compounds read low 0.964 | [2] 0.996 | [3] 0.97 | locus YEL061C, strain CIN8, active compounds read low 0.945 | [4] 0.943 | locus YHR087W, strain rtc3, active compounds read low 0.935 | locus YJR043C, strain POL32, active compounds read low 0.957 | locus YKL190W, strain CNB1, active compounds read low 0.941 | locus YLR058C, strain SHM2 (second series), active compounds read low 0.94 | locus YLR085C, strain ARP6, active compounds read low 0.782 | locus YML094W, strain GIM5, active compounds read low 1.04 | locus YMR219W, strain ESC1, active compounds read low 0.955 | [7] 0.963 | [8] 0.962 | locus YNL298W, strain CLA4 (second series), active compounds read low 0.855 | [9] 0.95 | locus YNR030W, strain Alg12, active compounds read low 0.935 | locus YPL055C, strain LGE1, active compounds read low 0.956 | [10] 1.02

C/C(O)=C(\C#N)C(=O)Nc1cc(Br)ccc1Br
inactive: [1] 0.98 | locus YAL040C, strain CLN3, active compounds read low 1.01 | locus YCL061C, strain MRC1 (second series), active compounds read low 0.99 | [3] 0.989 | locus YDR363W, strain ESC2, active compounds read low 1.05 | locus YER002W, strain NOP16, active compounds read low 1 | [4] 0.97 | locus YGR229C, strain SMI1, active compounds read low 1.01 | [6] 1.02 | [7] 0.969 | [8] 0.999 | locus YNL175C, strain NOP13, active compounds read low 0.959 | locus YNL197C, strain WHI3, active compounds read low 0.961 | locus YNL224C, strain SQS1, active compounds read low 0.967 | [9] 0.983 | locus YOR083W, strain WHI5 (second series), active compounds read low 0.972 | [10] 0.98

O=C(Nc1ccccc1Sc1ccc([N+](=O)[O-])cc1[N+](=O)[O-])C(Cl)(Cl)Cl
inactive: locus YAR019C, strain CDC15, active compounds read low 0.972 | locus YBL105C, strain PKC1, active compounds read low 0.972 | locus YBR135W, strain CKS1, active compounds read low 0.973 | locus YBR136W, strain MEC1, active compounds read low 0.97 | locus YBR160W, strain CDC28, active compounds read low 0.983 | locus YDL017W, strain CDC7, active compounds read low 0.975 | locus YDL028C, strain MPS1, active compounds read low 0.973 | [2] 0.976 | locus YDL108W, strain KIN28, active compounds read low 0.958 | locus YDL132W, strain cdc53, active compounds read low 0.983 | locus YDL214C, strain PRR2, active compounds read low 0.987 | locus YDR052C, strain DBF4, active compounds read low 0.974 | locus YDR054C, strain cdc34, active compounds read low 0.971 | locus YDR226W, strain ADK1, active compounds read low 0.965 | locus YDR477W, strain SNF1, active compounds read low 0.977 | locus YER123W, strain YCK3, active compounds read low 0.986 | locus YER133W, strain GLC7, active compounds read low 0.969 | locus YFL009W, strain cdc4, active compounds read low 0.96 | locus YFL029C, strain CAK1, active compounds read low 0.973 | locus YFR003C, strain YPI1, active compounds read low 0.965 | locus YFR019W, strain FAB1, active compounds read low 0.984 | locus YFR028C, strain CDC14, active compounds read low 0.966 | locus YGR040W, strain KSS1, active compounds read low 0.975 | locus YGR052W, strain FMP48, active compounds read low 1.02 | locus YGR092W, strain DBF2, active compounds read low 0.985 | [5] 1.02 | locus YHR079C, strain IRE1, active compounds read low 0.967 | locus YHR082C, strain KSP1, active compounds read low 1.06 | locus YHR205W, strain SCH9, active compounds read low 0.795 | locus YIL147C, strain SLN1, active compounds read low 0.972 | locus YJL095W, strain BCK1, active compounds read low 1.01 | locus YJL128C, strain PBS2, active compounds read low 0.92 | locus YJL157C, strain FAR1, active compounds read low 0.97 | locus YJR016C, strain ILV3, active compounds read low 0.971 | locus YJR066W, strain TOR1 (second series), active compounds read low 0.967 | locus YJR066W, strain TOR1, active compounds read low 1.1 | locus YKL048C, strain ELM1, active compounds read low 0.976 | locus YKL067W, strain YNK1, active compounds read low 0.982 | locus YKL101W, strain HSL1, active compounds read low 1 | locus YKL193C, strain SDS22, active compounds read low 0.965 | locus YKL203C, strain TOR2, active compounds read low 1.02 | locus YLR113W, strain HOG1, active compounds read low 1.04 | locus YLR133W, strain CKI1, active compounds read low 0.977 | locus YLR403W, strain SFP1, active compounds read low 0.873 | locus YML070W, strain DAK1, active compounds read low 0.998 | locus YMR001C, strain CDC5, active compounds read low 0.975 | locus YMR205C, strain PFK2 (second series), active compounds read low 0.973 | locus YMR277W, strain FCP1, active compounds read low 0.955 | locus YNL006W, strain LST8, active compounds read low 0.991 | locus YNL020C, strain ARK1, active compounds read low 0.994 | locus YNL161W, strain CBK1, active compounds read low 0.968 | locus YNL183C, strain NPR1, active compounds read low 1.1 | locus YNL207W, strain RIO2, active compounds read low 0.967 | locus YNL222W, strain SSU72, active compounds read low 0.976 | locus YNL307C, strain MCK1 (second series), active compounds read low 1 | locus YOL078W, strain AVO1, active compounds read low 0.978 | locus YOL136C, strain PFK27, active compounds read low 0.982 | locus YOR061W, strain CKA2, active compounds read low 0.98 | locus YOR119C, strain RIO1, active compounds read low 1.05 | locus YOR231W, strain MKK1, active compounds read low 1.08 | locus YOR329C, strain SCD5, active compounds read low 0.986 | locus YPL031C, strain PHO85, active compounds read low 0.959 | locus YPL153C, strain RAD53, active compounds read low 0.975 | locus YPL204W, strain HRR25, active compounds read low 0.966 | locus YPL209C, strain IPL1, active compounds read low 0.971 | locus YPL256C, strain CLN2, active compounds read low 0.996 | locus YPR025C, strain CCL1, active compounds read low 0.991 | locus YPR106W, strain ISR1, active compounds read low 0.952 | locus YPR111W, strain DBF20, active compounds read low 0.964 | strain NNK1, active compounds read low 0.972 | strain TSCII, active compounds read low 0.981
